# Assay results reported in the supplement of paper PMC10849652.
# About 7,900 targets were measured; listed, in parts, are those with a hit and a random draw of the rest. About 0.6% of all pairs of compound and target were hits. Unmarked numbers belong to inactive results.
# What was measured:
# Experiment in all cases: log2 fold change, soluble protein after heating vs DMSO (PISA); higher = thermal stabilisation; K562 cells, 10 uM, 30 min; active = over 0.2 and 3.5 SD of the protein, either way, in both replicates (recomputed)
# [1] = compound: C#Cc1cccc(Nc2ncnc3cc(OCCOC)c(OCCOC)cc23)c1 [erlotinib]
# Summary of the method: (§1)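 K562 cells at 2×10^6 cells/mL were given 10 μM compound for 30 min. Aliquots then went through 3 min of heating across 48°C-58°C, were pooled, and were extracted in PBS with 0.5% NP-40 at 4°C, and the supernatant after 21,000xg for 90 min was quantified by TMTpro 16plex LC-MS/MS with channel sums equalised. Thermal stability relative to control samples, from duplicates, is given as log2 fold change.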
# [2] = compound: C/C(=N\NC(=O)C1=CC(=CC=C1)S(=O)(=O)N2CCOCC2)/C3=C(C=CC(=C3)Cl)O
# Summary of the method: as §1
# [3] = compound: C1=CC(=C(C=C1Cl)C2=NC3=NC=CN=C3C(=N2)NC4=CC=NC=C4)F
# Summary of the method: as §1
# [4] = compound: C1=CC(=CC=C1C2=NC3=C(N2)C=C(C=C3)C(=O)N)OC4=CC=C(C=C4)Cl
# Summary of the method: as §1
# [5] = compound: C1=CC2=C(C=CC(=C2)/C=C\3/C(=O)NC(=NCC4=CC=CS4)S3)N=C1
# Summary of the method: as §1
# [6] = compound: C1=CC2=NC=CN=C2C=C1/C=C/3\C(=O)NC(=O)S3
# Summary of the method: as §1
# [7] = compound: C1=CC=C(C=C1)C2=NC(=C(N2)C3=CC=NC=C3)C4=CC(=C(C=C4)Cl)O
# Summary of the method: as §1
# [8] = compound: C1=CC=C2C(=C1)C3=NNC4=CC=CC(=C43)C2=O
# Summary of the method: as §1
# [9] = compound: C1CCN(C1)C(=O)NC2=CC=CC(=C2)NC3=NC=C(C(=N3)NCCC4=CN=CN4)Br
# Summary of the method: as §1
# [10] = compound: C1CN(CCC1(CC2=CC=C(C=C2)Cl)N)C3=NC=NC4=C3C=CN4
# Summary of the method: as §1
# [11] = compound: C1COCCN1CCN2C3=CC=CC=C3N=C2NC(=O)C4=CC(=CC=C4)[N+](=O)[O-] [IRAK-1-4 Inhibitor I]
# Summary of the method: as §1
# [12] = compound: C=CC(=O)N1CCC[C@@H](n2nc(-c3ccc(Oc4ccccc4)cc3)c3c(N)ncnc32)C1 [ibrutinib]
# Summary of the method: as §1
# [13] = compound: CC(=O)c1cnc2ccc(-c3cc(Cl)c(O)c(Cl)c3)nc2c1N[C@H]1CC[C@H](CN(C)C)CC1
# Summary of the method: as §1
# [14] = compound: CC(C)(C)Cn1c(N)nc2ccc(-c3[nH]c(C(C)(C)C)nc3-c3ccc(F)cc3)nc21 [ralimetinib]
# Summary of the method: as §1
# [15] = compound: CC(C)(O)CC(=O)NCCn1ccc2ncnc(Nc3ccc(Oc4cccc(C(F)(F)F)c4)c(Cl)c3)c21
# Summary of the method: as §1
# [16] = compound: CC(C)C1=C2N=C(C=C(N2N=C1)NCC3=CC=CC=C3)NCCCCCCN
# Summary of the method: as §1
# [17] = compound: CC(C)C[C@@H](C=O)NC(=O)[C@H](CC(C)C)NC(=O)[C@H](CC(C)C)NC(=O)OCc1ccccc1
# Summary of the method: as §1
# [18] = compound: CC(C)N(C[C@H]1O[C@@H](n2cnc3c(N)ncnc32)[C@H](O)[C@@H]1O)[C@H]1C[C@@H](CCc2nc3cc(C(C)(C)C)ccc3[nH]2)C1 [pinometostat]
# Summary of the method: as §1
# [19] = compound: CC1=C(C(CC(=O)N1)C2=CC=C(C=C2)C(F)(F)F)C(=O)NC3=C(C=C4C(=C3)C=NN4)F
# Summary of the method: as §1
# [20] = compound: CC1=C(C2=C(C=C1)C(=O)C3=CC=CC=C3N2CCCN)C
# Summary of the method: as §1
# UniProt Q9UPY8, sequence (Q9UPY8 whole entry, looked up): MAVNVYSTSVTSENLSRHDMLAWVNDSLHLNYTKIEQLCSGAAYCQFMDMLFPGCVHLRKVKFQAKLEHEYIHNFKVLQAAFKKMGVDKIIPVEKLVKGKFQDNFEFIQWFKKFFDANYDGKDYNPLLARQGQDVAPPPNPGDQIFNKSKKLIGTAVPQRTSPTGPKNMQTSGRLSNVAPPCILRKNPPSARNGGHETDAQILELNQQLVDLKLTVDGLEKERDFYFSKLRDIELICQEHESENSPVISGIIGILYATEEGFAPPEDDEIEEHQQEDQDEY
# UniProt Q7L2J0, sequence (Q7L2J0 whole entry, looked up): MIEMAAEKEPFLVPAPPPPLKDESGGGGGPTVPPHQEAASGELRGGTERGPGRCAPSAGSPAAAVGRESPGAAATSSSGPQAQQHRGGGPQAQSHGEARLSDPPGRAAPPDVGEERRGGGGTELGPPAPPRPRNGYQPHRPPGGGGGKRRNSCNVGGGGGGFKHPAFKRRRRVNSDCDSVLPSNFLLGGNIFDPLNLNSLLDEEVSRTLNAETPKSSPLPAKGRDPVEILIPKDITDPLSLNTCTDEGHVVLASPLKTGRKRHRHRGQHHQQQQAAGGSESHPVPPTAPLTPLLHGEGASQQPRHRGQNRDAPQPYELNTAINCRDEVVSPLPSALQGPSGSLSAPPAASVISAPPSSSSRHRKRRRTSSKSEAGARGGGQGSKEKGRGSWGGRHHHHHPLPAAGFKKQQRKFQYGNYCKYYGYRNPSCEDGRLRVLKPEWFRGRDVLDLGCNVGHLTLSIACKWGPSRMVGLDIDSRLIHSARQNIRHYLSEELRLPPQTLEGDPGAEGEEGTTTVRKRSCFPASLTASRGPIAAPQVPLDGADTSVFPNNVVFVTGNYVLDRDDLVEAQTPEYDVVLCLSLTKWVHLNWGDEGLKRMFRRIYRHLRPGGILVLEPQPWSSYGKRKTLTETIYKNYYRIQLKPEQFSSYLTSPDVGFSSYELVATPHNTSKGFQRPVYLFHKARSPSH
# UniProt Q9GZY8, sequence (Q9GZY8 whole entry, looked up): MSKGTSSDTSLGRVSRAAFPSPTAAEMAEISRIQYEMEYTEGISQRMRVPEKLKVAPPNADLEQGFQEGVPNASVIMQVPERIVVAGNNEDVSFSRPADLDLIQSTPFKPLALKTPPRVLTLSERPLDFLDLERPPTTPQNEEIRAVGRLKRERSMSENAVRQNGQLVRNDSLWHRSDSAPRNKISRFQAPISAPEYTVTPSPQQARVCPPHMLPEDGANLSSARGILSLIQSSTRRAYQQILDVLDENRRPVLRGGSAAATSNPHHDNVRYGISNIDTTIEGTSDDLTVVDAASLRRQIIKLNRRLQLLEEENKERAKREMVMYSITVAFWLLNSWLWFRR
# UniProt O94822, sequence (O94822 whole entry, looked up): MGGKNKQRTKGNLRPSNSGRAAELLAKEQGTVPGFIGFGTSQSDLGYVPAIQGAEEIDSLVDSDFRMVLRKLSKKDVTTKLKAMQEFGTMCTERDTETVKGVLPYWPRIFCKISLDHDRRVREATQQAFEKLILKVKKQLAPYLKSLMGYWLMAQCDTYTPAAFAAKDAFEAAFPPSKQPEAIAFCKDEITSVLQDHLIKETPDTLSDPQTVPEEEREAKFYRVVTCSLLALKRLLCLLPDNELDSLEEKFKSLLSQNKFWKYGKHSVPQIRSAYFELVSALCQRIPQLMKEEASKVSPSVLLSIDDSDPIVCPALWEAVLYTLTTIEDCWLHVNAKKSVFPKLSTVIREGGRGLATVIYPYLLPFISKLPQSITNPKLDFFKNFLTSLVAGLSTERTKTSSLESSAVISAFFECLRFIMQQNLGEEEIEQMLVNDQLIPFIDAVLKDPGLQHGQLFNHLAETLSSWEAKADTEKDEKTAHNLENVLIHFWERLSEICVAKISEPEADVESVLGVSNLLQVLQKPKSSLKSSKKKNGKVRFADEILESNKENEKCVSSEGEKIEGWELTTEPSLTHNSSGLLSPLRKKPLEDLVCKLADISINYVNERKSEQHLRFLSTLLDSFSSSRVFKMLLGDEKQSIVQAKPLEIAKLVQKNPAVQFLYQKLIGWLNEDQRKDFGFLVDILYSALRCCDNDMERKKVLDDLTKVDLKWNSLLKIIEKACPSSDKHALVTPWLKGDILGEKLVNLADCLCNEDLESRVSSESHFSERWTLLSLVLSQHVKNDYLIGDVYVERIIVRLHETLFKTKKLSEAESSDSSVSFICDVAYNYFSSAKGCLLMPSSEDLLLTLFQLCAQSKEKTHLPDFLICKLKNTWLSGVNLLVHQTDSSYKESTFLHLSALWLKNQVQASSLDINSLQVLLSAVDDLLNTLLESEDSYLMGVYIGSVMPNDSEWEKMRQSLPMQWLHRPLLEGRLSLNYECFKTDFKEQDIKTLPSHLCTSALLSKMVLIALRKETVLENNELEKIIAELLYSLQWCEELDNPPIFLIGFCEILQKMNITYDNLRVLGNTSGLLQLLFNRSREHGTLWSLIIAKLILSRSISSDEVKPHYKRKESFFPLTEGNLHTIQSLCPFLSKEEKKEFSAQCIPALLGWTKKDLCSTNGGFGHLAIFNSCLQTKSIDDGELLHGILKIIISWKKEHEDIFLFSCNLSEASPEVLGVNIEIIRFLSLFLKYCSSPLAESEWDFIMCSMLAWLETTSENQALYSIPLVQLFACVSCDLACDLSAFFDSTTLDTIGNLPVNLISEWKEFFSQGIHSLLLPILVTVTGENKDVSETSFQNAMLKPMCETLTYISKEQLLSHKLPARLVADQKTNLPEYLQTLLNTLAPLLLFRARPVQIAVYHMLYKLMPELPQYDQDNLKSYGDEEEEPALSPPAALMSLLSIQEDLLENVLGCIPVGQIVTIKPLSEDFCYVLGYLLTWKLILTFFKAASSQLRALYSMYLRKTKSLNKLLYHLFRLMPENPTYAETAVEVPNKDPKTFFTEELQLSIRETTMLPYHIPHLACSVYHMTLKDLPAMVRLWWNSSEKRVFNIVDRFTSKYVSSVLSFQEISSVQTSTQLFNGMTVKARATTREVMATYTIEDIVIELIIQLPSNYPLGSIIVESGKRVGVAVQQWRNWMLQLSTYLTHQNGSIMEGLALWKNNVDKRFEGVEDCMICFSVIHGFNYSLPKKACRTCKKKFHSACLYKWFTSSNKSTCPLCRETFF
# UniProt Q9UHB6, sequence (Q9UHB6 whole entry, looked up): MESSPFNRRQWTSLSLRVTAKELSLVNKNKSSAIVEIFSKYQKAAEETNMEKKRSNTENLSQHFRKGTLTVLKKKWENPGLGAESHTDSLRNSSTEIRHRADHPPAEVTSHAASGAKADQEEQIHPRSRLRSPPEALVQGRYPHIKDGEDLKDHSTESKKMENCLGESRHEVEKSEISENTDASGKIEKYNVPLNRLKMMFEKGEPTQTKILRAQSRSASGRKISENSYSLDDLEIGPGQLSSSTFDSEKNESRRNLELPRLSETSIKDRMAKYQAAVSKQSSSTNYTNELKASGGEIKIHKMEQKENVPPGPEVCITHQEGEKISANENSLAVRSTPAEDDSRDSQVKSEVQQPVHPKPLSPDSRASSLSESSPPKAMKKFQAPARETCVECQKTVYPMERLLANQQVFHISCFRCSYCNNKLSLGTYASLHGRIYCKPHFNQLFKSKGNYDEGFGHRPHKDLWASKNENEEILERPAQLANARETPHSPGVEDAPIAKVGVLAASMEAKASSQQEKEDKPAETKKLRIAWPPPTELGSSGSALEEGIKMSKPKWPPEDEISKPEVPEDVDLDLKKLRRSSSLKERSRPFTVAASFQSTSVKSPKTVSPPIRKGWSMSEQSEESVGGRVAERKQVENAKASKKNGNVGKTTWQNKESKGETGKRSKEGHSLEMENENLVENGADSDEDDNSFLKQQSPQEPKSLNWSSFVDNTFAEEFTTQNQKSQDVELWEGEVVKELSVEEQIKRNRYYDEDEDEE
# UniProt P53778, sequence (P53778 whole entry, looked up): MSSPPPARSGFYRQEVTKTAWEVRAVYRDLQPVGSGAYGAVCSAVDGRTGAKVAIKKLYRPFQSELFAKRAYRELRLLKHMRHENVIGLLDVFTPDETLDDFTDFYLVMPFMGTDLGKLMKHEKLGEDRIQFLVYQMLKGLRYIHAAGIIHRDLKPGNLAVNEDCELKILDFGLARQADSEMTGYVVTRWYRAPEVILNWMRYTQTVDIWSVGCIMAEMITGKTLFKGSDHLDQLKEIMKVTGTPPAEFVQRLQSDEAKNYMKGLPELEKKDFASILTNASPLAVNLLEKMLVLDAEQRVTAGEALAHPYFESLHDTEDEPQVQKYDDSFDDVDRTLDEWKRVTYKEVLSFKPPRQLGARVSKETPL
# UniProt P29966, sequence (P29966 whole entry, looked up): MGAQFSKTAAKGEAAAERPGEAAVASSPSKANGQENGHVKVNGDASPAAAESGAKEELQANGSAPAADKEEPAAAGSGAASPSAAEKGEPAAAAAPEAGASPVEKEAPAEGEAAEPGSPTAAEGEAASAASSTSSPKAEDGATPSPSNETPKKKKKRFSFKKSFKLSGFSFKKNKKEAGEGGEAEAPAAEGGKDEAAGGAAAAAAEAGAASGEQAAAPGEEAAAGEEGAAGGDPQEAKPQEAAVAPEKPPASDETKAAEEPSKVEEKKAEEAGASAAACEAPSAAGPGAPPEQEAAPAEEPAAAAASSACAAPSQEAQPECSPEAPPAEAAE
# UniProt Q8WWC4, sequence (Q8WWC4 whole entry, looked up): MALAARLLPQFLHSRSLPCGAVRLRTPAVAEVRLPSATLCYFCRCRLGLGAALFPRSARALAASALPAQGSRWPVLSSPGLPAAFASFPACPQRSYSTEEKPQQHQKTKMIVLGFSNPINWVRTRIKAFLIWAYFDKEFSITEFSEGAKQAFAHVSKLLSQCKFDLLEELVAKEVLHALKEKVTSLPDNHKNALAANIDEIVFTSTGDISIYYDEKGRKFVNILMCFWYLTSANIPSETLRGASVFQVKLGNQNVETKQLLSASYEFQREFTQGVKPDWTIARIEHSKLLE
Target,log2 fold change [1],log2 fold change [2],log2 fold change [3],log2 fold change [4],log2 fold change [5],log2 fold change [6],log2 fold change [7],log2 fold change [8],log2 fold change [9],log2 fold change [10],log2 fold change [11],log2 fold change [12],log2 fold change [13],log2 fold change [14],log2 fold change [15],log2 fold change [16],log2 fold change [17],log2 fold change [18],log2 fold change [19],log2 fold change [20]
MEPCE (UniProt Q7L2J0),0.063,0.064,-0.022,-0.002,0.039,-0.01,0.103,0.024,-0.049,-0.047,0.088,0.023,0.166,0.108,0.026,-0.16,0,0.098,-0.026,-0.31 (active)
IGF2R (UniProt P11717),-0.052,0,0,0.025,-0.012,0.003,0.009,-0.021,0.002,0.012,-0.002,0.013,0.016,-0.038,-0.007,-0.218 (active),-0.009,0.005,0.029,-0.071
KIF21A isoform 4 (UniProt Q7Z4S6),0.017,0.056,-0.043,-0.016,-0.023,0.006,-0.075,-0.065,-0.144,-0.233,-0.025,-0.053,-0.054,0.035,-0.062,-0.009,0.084,0.144,0.01,0.096
MFF (UniProt Q9GZY8),0.02,-0.022,0.011,-0.024,0.107,0.057,-0.008,-0.062,0.007,0.032,0.038,0.025,-0.228,0.018,0.002,-0.074,0.048,-0.012,0.124,-0.042
LYN (UniProt P07948),-0.073,0.044,-0.171,0.007,0.005,-0.028,-0.014,-0.253,0.035,-0.015,-0.016,0.4 (active),-0.456 (active),0.045,0.018,-0.03,0.24,0.065,0.008,0.078
LTN1 isoform 3 (UniProt O94822),0.026,0.114,-0.021,-0.02,0.032,-0.021,-0.027,-0.056,-0.027,-0.031,-0.05,-0.015,-0.02,0.007,-0.136,-0.305 (active),0.055,0.098,-0.007,0.093
LSR (UniProt Q86X29),0.022,0.022,-0.08,0.002,-0.019,0.019,-0.105,-0.114,-0.038,0.073,0.053,0.006,-0.139,-0.009,0.058,0.093,0.086,-0.046,-0.035,-0.008
LIMA1 isoform 4 (UniProt Q9UHB6),-0.015,-0.062,-0.039,0.069,0.038,-0.015,0.022,0.054,0,-0.039,-0.031,0.033,-0.267 (active),0.011,0.114,0.206,-0.03,0.006,0.079,0.049
MARCKS (UniProt P29966),-0.033,-0.032,0.061,0.045,-0.026,0.048,0.119,0.025,0.01,0.118,-0.077,0.071,0.014,0.025,-0.099,0.039,0.134,-0.109,0.031,0.002
MARK2 (UniProt E9PC69),0.12,0.091,0.043,-0.042,0.115,-0.1,-0.014,-0.756 (active),-0.227,-0.126,-0.156,-0.047,-2.09 (active),0.031,-0.047,-0.581,0.049,0.078,0.077,0.034
MAIP1 (UniProt Q8WWC4),-0.02,0.006,-0.012,0.002,0.02,0.042,0.066,0.037,-0.024,0.012,0,-0.014,-0.004,-0.028,0.09,-0.201,-0.026,-0.042,-0.011,0.052
MAPK12 (UniProt P53778),-0.039,-0.033,-0.093,-0.053,0.008,-0.074,0.073,0.003,0.087,0.024,0.074,0.066,0.201,-0.046,0.001,0.388,-0.005,-0.004,0.207,-0.025
MDC1 (UniProt Q14676),0.056,-0.284,-0.184,0.025,0,0.057,0.177,-0.094,-0.139,0.072,-0.012,-0.013,-0.013,0.062,0.122,-0.321,0.176,0.133,0.001,0.11
MAP4K4 isoform 3 (UniProt O95819),-0.057,0.058,-0.047,0.021,0,0.034,-0.069,-0.316 (active),-0.031,-0.012,0,0.043,-1.13 (active),-0.039,-0.023,-0.027,0.024,0.046,0.107,0.073
MAPRE3 (UniProt Q9UPY8),-0.039,0.252 (active),0.076,0.003,-0.013,0.042,-0.05,0,0.035,-0.01,0.027,-0.044,-0.003,-0.142,-0.049,-0.079,-0.033,0.019,0.01,-0.029
KIAA1324L (UniProt A8MWY0),0.036,-0.077,0.003,0.05,0.092,-0.068,0.003,-0.042,-0.03,0.064,0.027,-0.056,-0.052,-0.024,-0.038,0.024,0,-0.008,0.034,-0.037
